The whole screen tested about 310,000 compounds, of which about 14,000 (4.5%) showed an effect of 50% or more. Effects have a minus sign here. This excerpt belongs to a sample that is enriched for strong results.
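Further: peak tail current of the secondary pulse compared with the same well before compound.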

Sequence of human ether-à-go-go-related gene (hERG) potassium channel (Q12809 whole entry, looked up): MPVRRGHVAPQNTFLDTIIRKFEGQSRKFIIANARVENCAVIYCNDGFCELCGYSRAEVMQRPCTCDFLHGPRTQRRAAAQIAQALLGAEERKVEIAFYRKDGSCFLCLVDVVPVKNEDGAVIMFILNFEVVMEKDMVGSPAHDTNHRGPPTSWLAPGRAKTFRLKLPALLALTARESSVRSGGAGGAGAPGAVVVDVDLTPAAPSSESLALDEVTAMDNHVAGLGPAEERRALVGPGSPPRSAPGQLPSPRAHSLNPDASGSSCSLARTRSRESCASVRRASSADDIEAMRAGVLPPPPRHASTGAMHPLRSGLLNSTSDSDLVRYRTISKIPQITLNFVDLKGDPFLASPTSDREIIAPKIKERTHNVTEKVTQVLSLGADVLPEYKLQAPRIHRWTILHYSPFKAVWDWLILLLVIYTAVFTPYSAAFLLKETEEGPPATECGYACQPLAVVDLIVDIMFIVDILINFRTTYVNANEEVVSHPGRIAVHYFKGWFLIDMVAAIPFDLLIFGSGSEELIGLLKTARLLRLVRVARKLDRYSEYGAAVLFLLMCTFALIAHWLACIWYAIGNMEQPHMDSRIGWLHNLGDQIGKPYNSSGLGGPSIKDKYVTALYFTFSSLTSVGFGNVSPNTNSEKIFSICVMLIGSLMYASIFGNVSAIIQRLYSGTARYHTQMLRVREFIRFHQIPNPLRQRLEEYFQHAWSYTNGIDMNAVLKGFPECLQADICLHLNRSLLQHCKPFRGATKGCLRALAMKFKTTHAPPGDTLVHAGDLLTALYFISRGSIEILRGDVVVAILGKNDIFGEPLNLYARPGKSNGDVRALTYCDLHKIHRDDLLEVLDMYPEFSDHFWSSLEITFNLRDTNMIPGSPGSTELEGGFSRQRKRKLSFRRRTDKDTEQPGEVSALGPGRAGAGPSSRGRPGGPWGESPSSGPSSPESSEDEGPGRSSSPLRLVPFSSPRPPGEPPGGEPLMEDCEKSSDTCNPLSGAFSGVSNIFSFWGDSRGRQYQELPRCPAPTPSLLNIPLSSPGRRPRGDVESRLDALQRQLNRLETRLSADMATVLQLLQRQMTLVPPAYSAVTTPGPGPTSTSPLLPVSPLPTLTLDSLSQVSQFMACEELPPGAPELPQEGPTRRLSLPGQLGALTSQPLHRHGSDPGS

The assay concerns the target human ether-à-go-go-related gene (hERG) potassium channel (human, UniProt Q12809). The assay can be described thus: primary screen, population patch clamp on CHO cells stably expressing hERG; higher = less effect of the substance.
For the compound `O=C(c1sc2cccc(Cl)c2c1Cl)N1CCN(CCc2ccccn2)CC1`, the “hERG current change (%, negative = inhibition) at 10uM” value turned out to be -28.9%.
`CCCOc1ccc(C(=O)Nc2c[nH]c(=O)[nH]c2=O)cc1`: the “hERG current change (%, negative = inhibition) at 10uM” value came out at -6.41%.
As for `COc1cccc(O)c1CN1CCCC(C(=O)c2ccccc2SC)C1` (stereo not shown), the “hERG current change (%, negative = inhibition) at 10uM” value is -44.1%.
With `O=C(CCNC(=O)c1ccco1)Nc1ccc(SC(F)F)cc1` the figure was -52.7%; with `COc1ccc(CSc2nc(N3CCOCC3)c3c(c2C#N)CC(C)(C)OC3)cc1`, -14.5%.
With `COCCc1ncc(CN2CCCC(C(=O)Nc3cccc(-c4cccc(C)c4)c3)C2)cn1` (stereo not shown) the figure was -56.6%; with `CCCNC(=O)CS(=O)(=O)Cc1nc(-c2cccc(OC)c2)oc1C`, -70%.
The value for `N=c1c(C(=O)NCc2ccc(F)cc2)cc2c(=O)n3ccccc3nc2n1Cc1cccnc1` was -76.2%; that for `CCOc1ccccc1OCC(=O)Nc1ccccc1C(=O)NC1CC1` was 3.61%.
`Cc1ccc(N(CC(=O)N/N=C/c2cccs2)S(C)(=O)=O)cc1`: the “hERG current change (%, negative = inhibition) at 10uM” value is listed as -3.64%.
As to `NC(=O)c1ccc[n+]([C@H]2O[C@@H](COP(=O)([O-])OP(=O)(O)OC[C@H]3O[C@@H](n4cnc5c(N)ncnc54)[C@H](O)[C@@H]3O)[C@H](O)[C@@H]2O)c1`, the “hERG current change (%, negative = inhibition) at 10uM” value came out at 12.1%.
For `COc1ccc(-n2c(Cc3cccn3C)nnc2SCC(=O)Nc2ccccc2F)cc1`, the “hERG current change (%, negative = inhibition) at 10uM” value was -53.7%.
Consider `O=C(Nc1ccccc1F)c1ccccc1-c1ccc(C(F)(F)F)cc1`, for which the “hERG current change (%, negative = inhibition) at 10uM” value was -5.12%.
With `CN(Cc1ccccc1Cl)C(=O)c1cc2ccccc2o1` the figure was -2.37%; with `CCOc1cccc(CN2CCN(CCCc3ccccc3)C(CCO)C2)c1O` (stereo not shown), -76.3%; with `CCC(=O)Nc1nc2ccc(NC(=O)c3cc(OC)c(OC)c(OC)c3)cc2s1`, -9.76%.
For `NC(N)=NS(=O)(=O)c1ccc(NC(=S)NC(=O)c2ccncc2)cc1`, the “hERG current change (%, negative = inhibition) at 10uM” value was 2.9%.
The value for `COc1ccc(-c2c(C)oc3c(CN4CCOCC4)c(O)ccc3c2=O)cc1` was 7.31%; that for `Cc1ccc2nc(NCc3ccc(F)cc3)c3nncn3c2c1` was 2.23%; that for `COC(=O)Nc1ccc(S(=O)(=O)N(CCO)CC(F)(F)C(F)F)cc1` was 18.3%.
With `Cc1nnc2n1-c1ccc(Br)cc1C(c1ccccc1Cl)=NC2` the figure was -21.1%; with `Cc1ccc2oc(C(=O)N(C)CCC(O)c3ccccc3)c(C)c2c1` (stereo not shown), 11.5%.
The value for `CCOC(=O)N1CCN(C(=S)NC(=O)c2cc(Br)ccc2Cl)CC1` was 3.59%.
For the compound `Cc1sc2ncnc(NCCCO)c2c1C`, the “hERG current change (%, negative = inhibition) at 10uM” value is recorded as 5.08%.
The value for `CCC1CN(C(=O)NCc2ccc(F)cc2)c2cc(Cl)ccc2O1` (stereo not shown) was 12.5%; that for `Cc1cc[n+](CC(=O)c2ccccc2)c2ccccc12.[Br-]` was -8.1%.
As to `CNC(=O)/C(C#N)=C/c1ccc(-c2ccc(OC)cc2[N+](=O)[O-])o1`, the “hERG current change (%, negative = inhibition) at 10uM” value was -1.67%.
The value for `O=c1c2ccccc2nc(SCc2ccc([N+](=O)[O-])cc2)n1CCCO` was -57.9%; that for `COc1ccc(C(=O)N/N=C/c2c(CO)cnc(C)c2O)cc1` was -1.9%; that for `COc1ccc(C2N=C(N)N=C(N)N2c2ccccc2OC)cc1OC.Cl` (stereo not shown) was -11.7%.
With `CN(C)CCOCCOc1ccc(Cl)cc1C(C)(C)C.O=C(O)C(=O)O` the figure was -37.3%.
As to `CN(CC(=O)Nc1ccccc1Cl)C(=O)COC(=O)C1CC1`, the “hERG current change (%, negative = inhibition) at 10uM” value was found to be -2.87%.
The value for `O=C(NC1CCCCC1)c1cc(-c2ccc(O)cc2)on1` was 0.886%; that for `O=C(O)C1CC(=O)N(c2ccc(F)c(F)c2)C1` (stereo not shown) was 13%; that for `O=C(CN1CCSCC1)N/N=C/c1ccccc1F` was 0.735%.
Take `CCOC(=O)N1CCC(N2CCCC(CO)(Cc3ccccc3C)C2)CC1` (stereo not shown): the “hERG current change (%, negative = inhibition) at 10uM” value was 0.621%.
`CC(=O)NCc1ccc(C(=O)CCl)s1`: the “hERG current change (%, negative = inhibition) at 10uM” value is recorded as -7.15%.
With `CCOC(=O)C(CCCOc1ccccc1C)C(=O)OCC` the figure was 6.43%.
On to `CCc1cc(=O)oc2cc(C)cc(OCC(=O)NCCCn3ccnc3)c12`, for which the “hERG current change (%, negative = inhibition) at 10uM” value is listed as -55.3%.
Take `O=[N+]([O-])c1cccc(S(=O)(=O)N2CCN(c3ccccn3)CC2)c1`: the “hERG current change (%, negative = inhibition) at 10uM” value is recorded as 4.57%.
Regarding `CCCN(CCC)CCCNc1ccc2nnc(-c3ccc(F)cc3)n2n1`, the “hERG current change (%, negative = inhibition) at 10uM” value was -55.9%.
The value for `O=c1c2[nH]c3ccccc3c2ncn1CCN1CCOCC1` was 4.87%.
Turning to `COc1ccc(CNC(=O)C(c2cccs2)N(C(=O)c2csnn2)C2CC2)cc1` (stereo not shown), the “hERG current change (%, negative = inhibition) at 10uM” value came to -12.2%.
Regarding `Cc1ccc(C)c(N2CCN(S(=O)(=O)c3ccc4c(c3)NC(=O)CO4)CC2)c1`, the “hERG current change (%, negative = inhibition) at 10uM” value is reported as 12.7%.
Turning to `Cn1c(=O)n(CCCO)c(=O)c2c1nc1n2CCCN1Cc1ccccc1`, the “hERG current change (%, negative = inhibition) at 10uM” value is reported as -9.65%.
Turning to `COc1ccccc1N/C(N)=N/c1nc(C)cc(C)n1`, the “hERG current change (%, negative = inhibition) at 10uM” value is listed as -32.9%.
With `CC1CCC2(CC1)NC(=O)N(NC(=O)c1cccs1)C2=O` (stereo not shown) the figure was 9.08%.
As to `Cc1cccc(NC(=O)c2cc(S(=O)(=O)NCc3ccco3)ccc2F)c1C`, the “hERG current change (%, negative = inhibition) at 10uM” value was 4.11%.
With `COc1ccccc1CC(=O)Nc1ccc(C(=O)N2CCCCC2)cc1` the figure was 2.21%.
On to `COc1cccc2c1[C@@H]1CN(CCCCn3c(=O)[nH]c4c(sc5ncc(-c6ccccc6)nc54)c3=O)C[C@@H]1CO2.Cl`, for which the “hERG current change (%, negative = inhibition) at 10uM” value is reported as -67.6%.
On to `COc1ccc(N2CCN(C(=O)c3nc4nc(C)cc(C)n4n3)CC2)cc1`, for which the “hERG current change (%, negative = inhibition) at 10uM” value is 9.69%.
With `COc1ccc(-c2ccc(NS(=O)(=O)c3cc([N+](=O)[O-])c(C)c([N+](=O)[O-])c3)cc2)nn1` the figure was -11.3%.
With `CC(C)(C)CC(=O)Nc1nn[nH]n1` the figure was 24.3%; with `COCCn1c(SCC(=O)N2CCOCC2)nnc1-c1ccncc1`, -7.01%; with `CC(C)c1ccc(N2C=Nc3ccc(C(C)C)cc3C2)cc1`, -9.45%.
With `O=C(CN(Cc1ccccc1Cl)C(=O)c1csnn1)NCc1ccccc1` the figure was -24%; with `Cc1ccc(Oc2ccc(/C=N/O)cn2)cc1`, -1.45%; with `O=c1c(/C=N/O)c(Nc2ccccc2)nc2ccccn12`, -13.5%.
Take `COc1ccc(S(=O)(=O)NCC(c2ccco2)N2CCOCC2)cc1` (stereo not shown): the “hERG current change (%, negative = inhibition) at 10uM” value is recorded as -19.1%.
The value for `Cc1nc(NCCCn2ccnc2)c2oc3ccccc3c2n1.Cl` was -69.8%.
Take `O=C(NCc1ccc(Cl)cc1)NCC(F)(F)F`: the “hERG current change (%, negative = inhibition) at 10uM” value is 7%.
With `Cc1nnc(N2CCC(C(=O)N3CCCCC3)CC2)c2nn(-c3ccc(Cl)cc3)c(C)c12` the figure was -73.9%; with `O=C(OCc1ccccn1)C1CCN(C(=O)c2ccc(Cl)cc2)CC1`, -36%; with `COc1ccc(N2C(=O)c3ccccc3NC23CCC(C)CC3)cc1` (stereo not shown), 4.35%.

These data come from paper PMC4336329 (PLoS ONE, 2015).
